Among the data in PubChem BioAssay AID602143 (Vanderbilt Specialized Chemistry Center, 2011) are remaining activity values, retold here.

Unmarked numbers belong to inactive results. Active and inactive are the calls of the source. No stated cut-off is given here; in the data, active means remaining activity below about 50%; inactive means the rest.

For this test, the target named is Phospholipase D2 (Homo sapiens) (UniProt O14939). The experiment in a line: cellular phospholipase D2 activity inhibition – cell-based, HEK293, single concentration (AID 602143).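 Further: tested at 200 nM.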 As to conditions: HEK293 cellular PLD2 activity, percent of control; active compounds read low.
Chain of Phospholipase D2 (Homo sapiens) (O14939 whole entry, looked up): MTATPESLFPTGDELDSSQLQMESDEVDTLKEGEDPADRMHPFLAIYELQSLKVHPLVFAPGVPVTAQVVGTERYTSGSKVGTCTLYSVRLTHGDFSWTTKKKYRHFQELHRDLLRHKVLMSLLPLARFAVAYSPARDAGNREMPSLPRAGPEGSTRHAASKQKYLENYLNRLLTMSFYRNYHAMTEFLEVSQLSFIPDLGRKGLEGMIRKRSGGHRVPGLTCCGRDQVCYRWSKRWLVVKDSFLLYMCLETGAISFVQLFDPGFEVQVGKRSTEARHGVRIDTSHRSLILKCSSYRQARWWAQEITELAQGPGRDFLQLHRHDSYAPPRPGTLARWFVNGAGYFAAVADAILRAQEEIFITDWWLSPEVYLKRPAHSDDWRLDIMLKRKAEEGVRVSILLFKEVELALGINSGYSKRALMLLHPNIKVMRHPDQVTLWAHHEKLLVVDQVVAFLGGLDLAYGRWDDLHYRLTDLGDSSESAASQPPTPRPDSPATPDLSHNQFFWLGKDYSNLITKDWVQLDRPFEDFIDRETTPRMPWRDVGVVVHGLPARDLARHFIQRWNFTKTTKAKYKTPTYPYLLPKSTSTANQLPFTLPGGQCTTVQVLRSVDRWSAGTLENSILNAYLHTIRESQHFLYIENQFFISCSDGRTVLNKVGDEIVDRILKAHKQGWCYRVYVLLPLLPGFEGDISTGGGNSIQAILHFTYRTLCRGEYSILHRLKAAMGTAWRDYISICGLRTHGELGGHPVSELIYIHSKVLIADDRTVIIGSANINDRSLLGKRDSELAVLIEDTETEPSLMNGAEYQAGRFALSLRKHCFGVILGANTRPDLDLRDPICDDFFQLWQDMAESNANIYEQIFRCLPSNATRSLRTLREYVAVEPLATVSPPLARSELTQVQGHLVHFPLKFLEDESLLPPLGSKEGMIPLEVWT
Chain of Phospholipase D2 (Homo sapiens) (O14939 whole entry, looked up): as above
As a reminder, the remaining activity is the signal under treatment as a percentage of the control signal. Turning to `O=C(NCCN1CCC2(CC1)C(=O)NCN2c1ccccc1)c1cnc2ccccc2c1`, the remaining activity was 56.6%. For `O=C1NCN(c2ccccc2)C12CCN(CCN1CCCC1)CC2`, the remaining activity was 84.9%. As for `O=C(Cc1cccs1)NCCN1CCC2(CC1)C(=O)NCN2c1cccc(F)c1`, the figure is 77.8%; as for `O=C(NCCN1CCC2(CC1)C(=O)NCN2c1cccc(F)c1)c1ccc(-c2ccccc2)cc1`, 101%. Regarding `O=C(NCCN1CCC2(CC1)C(=O)NCN2c1ccccc1)c1ccc2c(c1)OCO2`, the remaining activity was 90%.

`O=C(NCCN1CCC2(CC1)C(=O)NCN2c1ccccc1)c1cccnn1`: the remaining activity was 88.2%. As for `O=C(NCCN1CCC2(CC1)C(=O)NCN2c1cccc(Cl)c1)c1ccc(F)cc1`, the figure is 65.4%; as for `C[C@@H](CN1CCC2(CC1)C(=O)NCN2c1ccc(F)c(F)c1)NC(=O)c1cc2cc(F)ccc2[nH]1`, 4.81% (active); as for `COc1cccc(C(=O)NCCN2CCC3(CC2)C(=O)NCN3c2ccccc2)n1`, 60.7%. As for `O=C(NCCN1CCC2(CC1)C(=O)NCN2c1ccc(F)cc1)c1ccc(F)cc1`, the figure is 46.9% (active); as for `O=C(NCCN1CCC2(CC1)C(=O)NCN2c1ccc(F)c(F)c1)c1ccc2ccccc2c1`, 40.1% (active); as for `CC(C)[C@@H](CN1CCC2(CC1)C(=O)NCN2c1ccccc1)NC(=O)c1cnc2ccccc2c1`, 59.3%. As for `O=C(NCCN1CCC2(CC1)C(=O)NCN2c1ccc(F)cc1)c1cc2ccccc2[nH]1`, the figure is 8.73% (active); as for `Cc1ccccc1C(=O)NCCN1CCC2(CC1)C(=O)NCN2c1cccc(F)c1`, 115%.

Consider `O=C(c1cnc2ccccc2c1)N1CCC[C@@H]1CN1CCC2(CC1)C(=O)NCN2c1ccccc1`, for which the remaining activity is 106%. Take `O=C(NCCN1CCC2(CC1)C(=O)NCN2c1cccc(F)c1)c1cc(C(F)(F)F)ccc1C(F)(F)F`: the remaining activity is 87.9%. As for `O=C(NCCN1CCC2(CC1)C(=O)NCN2c1ccccc1)c1ncc(F)cc1F`, the figure is 52.8%.

For the molecule `O=C(NCCN1CCC2(CC1)C(=O)NCN2c1ccc(F)cc1)c1cc2cc(F)ccc2[nH]1`, the remaining activity is 14.3% (active). As for `O=C(NCCN1CCC2(CC1)C(=O)NCN2c1ccccc1)c1cccc(Cl)n1`, the figure is 52.9%; as for `O=C(c1cnc2ccccc2c1)N1CC(N2CCC(n3c(=O)[nH]c4cc(Br)ccc43)CC2)C1`, 99.7%. For the molecule `O=C(NCCN1CCC2(CC1)C(=O)NCN2c1ccccc1)c1cc(=O)c2cc(Br)ccc2o1`, the remaining activity is 122%. In the case of `C[C@@H](CN1CCC2(CC1)C(=O)NCN2c1ccc(F)c(F)c1)NC(=O)c1ccc(F)cc1` it was 23.6% (active).
